Compound activity deposited in PubChem by National Center for Advancing Translational Sciences (NCATS).
Sampled rows, rich in hits. Any-hit rate of the full collection: about 15%.
HCV inh – blocks hepatitis C virus. Huh7.5.1 HCVcc-Cre infection, luciferase reporter, 44 h. hit rate 3.4% among 340,000. Potency, µM (highest dose often 41.8 µM), for the others: top-dose activity change, negative = inhibition, hits mostly inhibitors; further: potency means the concentration at half of the fitted maximal effect; on the % scale 0 is the no-effect control and ±100 the full control effect
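Reporter virus HCVcc-Cre (~0.5 moi) infects cells exposed to compound; seeding density 1,000 cells/well with 4 h settling beforehand. Luminescence, 15 sec read, taken 44 h post-infection following a 15 min RT substrate incubation.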
SARS PLP yeast – SARS-CoV PLP inhibition in yeast; S. cerevisiae expressing SARS-CoV PLpro, growth rescue; Potency, µM (titrated, usually from 32.9 µM), without a hit: at the top dose activity, positive = growth rescue, usual class: activators; hit rate 0.19% among 330,000; calls by dose curve; further: potency means the concentration at half of the fitted maximal effect; 0% is about no effect; nearly all actives have a fitted effect of over 55% in size
HCMV antiviral – blocks human cytomegalovirus replication. AID 1259415. activity change, negative = inhibition, % at 57.5 µM. hit rate 4.5% among 410,000. HFF cells, HCMV-luciferase reporter, 72 h; active compounds read low; in the data active means activity change below about -60%; inconclusive means no clear call, values can overlap the other calls; inactive means above about -39%; further: on the % scale 0 is the no-effect control and ±100 the full control effect
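Inhibition of viral replication was scored as loss of reporter luminescence in HFFs infected with HCMV-luciferase (MOI 1 PFU/cell) for 72 h; compounds tested at 2 doses, normalized to buffer and Salinomycin controls.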
Pf growth 96h – inhibits malaria parasite growth, 96 h | hit rate 6.9% among 320,000 | Potency, µM (series often up to 28.7 µM), inactives show at the top dose activity change, negative = inhibition, most hits filed as inhibitors | P. falciparum luciferase reporter growth, 96 h; further: potency means the concentration at half of the fitted maximal effect; on the % scale 0 is the no-effect control and ±100 the full control effect
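Infected RBCs, 2% Hct / 0.05% parasitemia final; luciferase-reporter P. falciparum; cpd 96 h, 37 C, 5% CO2; luciferase detection reagent; luminescence.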
Pf growth 48h – inhibits P. falciparum growth in the first generation, 48 h. Potency, µM (highest dose often 28.7 µM), without a hit: at the highest dose activity change, negative = inhibition, usual class: inhibitors. P. falciparum luciferase growth in erythrocytes, 48 h. hit rate 5.9% among 310,000; further: potency means the concentration at half of the fitted maximal effect; on the % scale 0 is the no-effect control and ±100 the full control effect
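In quantitative HTS format, infected erythrocytes bearing luciferase-reporter parasites were treated for a single generation at 37 C. Luminescence after adding detection reagent served as the growth measure.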
Sm TGR inh – blocks Schistosoma mansoni thioredoxin glutathione reductase; purified TGR, DTNB reduction, TNB absorbance 405 nm; Potency, µM (top dose mostly 114 µM), for inactives: at the highest dose activity change, negative = inhibition, actives largely listed as inhibitors; hit rate 3% among 360,000; further: potency means the concentration at half of the fitted maximal effect; on the % scale 0 is the no-effect control and ±100 the full control effect; nearly all actives have a fitted effect of over 60% in size
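Kinetic colorimetric format: TGR-catalysed, NADPH-driven DTNB reduction monitored via TNB absorbance. Enzyme dispensed at 20 nM; compound exposure 15 min at room temperature before reaction start.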
The depositor's hits bear a star; i = inactive; ? = inconclusive; . = no result given; ! = not active in a repeat. Unless noted, the call rests on the fitted dose curve; in most records, active means well fitted curve in the direction sought with a large enough effect; inconclusive means small, poorly fitted or top-dose-only effect, or another doubt; inactive means no such curve, though single readings can be large; an effect the other way counts as inactive or inconclusive.

SMILES	HCV inh	SARS PLP yeast	HCMV antiviral	Pf growth 96h	Pf growth 48h	Sm TGR inh
CCn1c(C)c(C(C)=O)c(NCc2ccccc2)nc1=S	0.1%	-8.9%	-81.4*	-7.2%	?	-18.9%
O=C1CC(c2ccc(F)cc2)Sc2nc(C34CC5CC(CC(C5)C3)C4)nn21 (configuration not stated)	5.3%	9.1%	-7.8	-24.1%	12.1%	-8.9%
Cc1ccc(OC(=O)C2CSC3(C)CCC(=O)N23)c(Br)c1 (configuration not stated)	14.3%	-1.7%	14.3	5.86µM*	23.3%	-15.1%
C=C1CCN(CC(=O)OC)S(=O)(=O)c2ccccc21	27.8%	2.1%	31.7	?	3.4%	31.6µM*
COc1ccc(-n2nc(C(=O)Nc3ccc4c(c3)OCO4)c3ccccc3c2=O)cc1	?	0.5%	2.2	2.8%	10.4µM*	-2.1%
COc1ccc(S(=O)(=O)N(C(=O)c2ccncc2)c2ccc3oc(C)c(C(C)=O)c3c2)cc1	.	.	?	.	.	-28.8%
COC(=O)CCCC1=CC2=C(c3ccccc3)C(=O)C(C)(OC(=O)C3CCCC3)C(=O)C2=CN1Cc1ccc2c(c1)OCO2 (configuration not stated)	4.2%	1.6%	-69.6*	?	?	17.8µM*
CC(C)C(c1nnnn1Cc1ccccc1)N(CCCO)Cc1cc2cc3c(cc2[nH]c1=O)OCO3 (configuration not stated)	-11.0%	-2.0%	-17.1	45.4%	7.38µM*	?
COc1ccc(-c2[nH]c(-c3ccc(C)cc3)nc2SCC(=O)NCc2ccco2)cc1OC	13.2%	-2.6%	30.8	26.2%	.	-2.0%
CCOc1ccc(NC(=O)Nc2ccccc2SC)cc1	-21.9%	-1.2%	11.8	i	82.9%	-2.9%
O=C(Cn1c(=O)n(Cc2ccco2)c(=O)c2sc3ccccc3c21)Nc1ccc(F)cc1F	.	.	-74.4*	.	.	6.1%
Cc1ccc(S(=O)(=O)N2CCCCC2)cc1NC(=O)Cn1cnc2c1c(=O)n(C)c(=O)n2C	19.7%	-0.5%	3.0	?	-6.8%	-1.7%
CCCS(=O)(=O)N1CCN(Cc2ccc(OCc3ccccc3)c(OC)c2)CC1	10µM*	.	?	.	.	.
CC(C)CCCN1C(N(C)C)=NC[C@@H]1Cc1ccccc1	?	1.5%	-6.4	?	?	-5.0%
Oc1cccc(-c2sc3ccccc3c2-c2ccc(OCCN3CCCCC3)cc2)c1	.	.	-22.1	.	.	.
N#Cc1ccc(CSc2nc3c(c(=O)[nH]2)CCCC3)cc1	.	.	9.1	.	.	-0.6%
CC(=O)N1c2ccc(S(=O)(=O)N3CCCC3)cc2CC1C(=O)Nc1cc(C)cc(C)c1 (configuration not stated)	?	4.3%	-24.8	?	?	3.0%
CC(C)CNC(=O)Cn1c(=O)c2c(ncn2CC(C)C)n(Cc2ccccc2)c1=O	11.2µM*	1.3%	-66.9*	?	?	-2.6%
CC1(C)CCC(=O)N2CC[C@H]3C[C@H](OC(=O)Nc4ccc(Br)cc4)C[C@@H]1[C@H]32	19.6%	2.1%	-100.8*	-0.4%	0.7%	-10.4%
O=C(Nc1ccc(N2CCCC2)c(Cl)c1)c1ccco1	?	-5.3%	-89.6*	13.2%	-3.9%	-27.8%
Cc1ccc(C)c(N2CCN(S(=O)(=O)c3ccc4c(c3)NC(=O)CO4)CC2)c1	22.9%	-3.6%	0.0	13.1µM*	-9.7%	6.6%
Cc1c(C(=O)NCc2ccc(Cl)c(Cl)c2)sc(=O)n1Cc1ccc(C(=O)N(C)C)cc1	.	.	-68.6*	.	.	.
COc1cc2c(cc1NC(=O)CSc1nc3ccccc3[nH]1)oc1ccccc12	8.91µM*	-19.6%	?	?	?	0.2%
Cc1ccc(NC(=O)CCC(=O)N/N=C/c2ccccc2O)cc1	-27.6%	0.2%	3.0	-52.6%	-3.7%	9.6%
CCOC(=O)/C=C/C(=O)Nc1ccc(S(=O)(=O)N2CCc3ccccc32)cc1	8.0%	-14.0%	38.4	?	?	-19.1%
SMILES	HCV inh	SARS PLP yeast	HCMV antiviral	Pf growth 96h	Pf growth 48h	Sm TGR inh
COc1ccc(-c2csc(N(CC3CCCO3)C(=O)c3cccs3)n2)cc1 (configuration not stated)	?	-4.2%	20.4	-3.8%	.	4.3%
CCOC(=O)CSc1nc2cc(C(=O)OC)ccc2c(=O)n1CCN1CCOCC1	-6.7%	-1.4%	-8.4	?	47.9%	2.0%
Cc1cccc(-n2cnc3c(c2=O)c2nc4ccccc4nc2n3Cc2ccco2)c1	?	-4.0%	2.5	84.3%	?	2.82µM*
CCn1cc(C(=O)Nc2cccc(Cl)c2)c2cc(OC)c(OC)cc2c1=O	.	.	-22.1	.	.	2.1%
Cc1coc2cc3oc(=O)c(CC(=O)NCc4cccc(Cl)c4)c(C)c3cc12	.	.	-37.2	.	.	-1.4%
O=C(NC1CCN(CCc2c[nH]c3ccccc23)CC1)c1ccccc1	-10.4%	-1.6%	12.6	12µM*	15.1µM*!	-33.2%
CCN(CC(=O)Nc1cc(OC)ccc1OC)Cc1nc2ccccc2c(=O)[nH]1	-28.2%	1.5%	48.9	-22.4%	-3.6%	7.9%
Cc1ccc(C)c(OCCCC(=O)Nc2nccs2)c1	12.6µM*	.	10.1	?	?	0.1%
C[N+](C)(C)CCC(=O)N1C/C(=C/c2ccccc2)C(=O)/C(=C\c2ccccc2)C1	?	.	-66.6*	.	.	.
COCCNC(=O)C1(C)CCCN(C(=O)c2ccc(C)c(F)c2)C1 (configuration not stated)	.	.	-31.6	.	.	.
CCc1nnc(NS(=O)(=O)c2ccc(NCc3cc(Br)ccc3O)cc2)s1	18.1%	4.1%	.	37.8%	4.9%	-6.5%
COc1cc(/C=C2\SC(=S)N(NS(=O)(=O)c3ccc(C)cc3)C2=O)cc(OC)c1OC	-0.4%	-1.6%	-27.7	?	4.65µM*	?
CC(C)(C)NC(=O)CCN1CCOCC1	17.9%	1.4%	-17.5	.	2.1%	-0.7%
COCCN1C[C@@H](CO)O[C@@H](n2cnc3c(NCCO)ncnc32)C1	.	.	-14.0	.	.	.
COc1cccc(NS(=O)(=O)c2cc3c(cc2C)N(C(C)=O)CCO3)c1	-17.7%	9.5%	19.1	?	-12.8%	7.6%
CC1Cc2ccccc2N1C(=O)CN1CCC(n2nnc3cc(C(F)(F)F)ccc32)CC1 (configuration not stated)	?	23.3%	-39.1	?	.	2.7%
Cc1ccc(-n2nc(-c3cccnc3)cc2C(=O)N2CCOCC2)c(C)c1	-7.1%	2.4%	-1.7	.	?	-6.0%
Oc1ccccc1-c1cc(C(F)(F)C(F)F)nc(-c2ccccc2)n1	?	3.9%	-11.6	60.5%	3.5%	89.1µM*
O=C(CSc1nc(-c2ccccc2)cc(C(F)(F)F)n1)NCc1cccs1	0.1%	-2.5%	-13.1	-10.6%	-0.3%	8.1%
Cc1ccc([N+](=O)[O-])cc1S(=O)(=O)NCCc1c(C)[nH]c2c(C)cccc12	-8.9%	13.8%	39.5	9.28µM*	10.4%	-18.3%
Cc1ccc(NC(=O)C2CCN(S(=O)(=O)c3ccccc3)CC2)cc1	1.7%	0.3%	?	2.1%	-16.3%	11.7%
